Results published in PubChem BioAssay.
Activity calls are given as the source filed them.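 How the source made its calls, unless noted: active means z-score of at least 1.8 in each of two replicates, scored against plate mean and spread of sample wells; inactive means the rest.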

How the values were obtained:
[1] = survival rescue of mitochondrial mutant cells in low glucose, primary screen, MELAS cybrids, Rieske KO mouse fibroblasts, CellTiter-Glo (AID 1508586;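 active means mean z-score across replicates of 1.96 or higher in either the MELAS or the Rieske mutant cell line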;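 further: test concentration not given here; z relative to plate mean and SD of compound and empty wells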)
[2] = viability rescue of complex I mutant cybrids, primary screen, cell-based, galactose medium, ATP luminescence (AID 1645843); conditions: complex I mutant cybrid cells, 72 h, stronger effect = higher value;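 further: positive z means more ATP and so rescue of galactose-driven cybrid death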
[3] = MELAS cybrid survival, CellTiter-Glo 48 h, stronger effect = higher value
[4] = Rieske KO mouse fibroblast survival, CellTiter-Glo 72 h

Cc1csc(-c2cc(C(=O)N(C)C3CCN(C)CC3)cc(S(=O)(=O)N3CCOCC3)c2)c1
z-score [1, 3]: -0.654 (inactive)
z-score [1, 4]: -0.32
z-score [2]: 0.47 (inactive)

COc1cccc(COC2CN(CCc3ccccc3)C(=O)CN(C(=O)CN3CCOC3=O)C2)c1 (stereo unspecified)
z-score [1, 3]: -0.0866 (inactive)
z-score [1, 4]: -0.325
z-score [2]: 0.48 (inactive)

CC(C)CCNc1cc(C(=O)N[C@H]2CCCCNC2=O)cc(S(=O)(=O)NC(C)C)c1
z-score [1, 3]: -0.205 (inactive)
z-score [1, 4]: 0.262
z-score [2]: -0.51 (inactive)

CCOC(=O)c1nn(Cc2ccccn2)c2c1CN(Cc1ccc(NC(C)=O)s1)CC2
z-score [1, 3]: -0.809 (inactive)
z-score [1, 4]: -0.0726
z-score [2]: 0.55 (inactive)

COc1ccc(CN2C[C@@H](CN3CCOCC3)C[C@@H](C(=O)NCC(C)C)C2)cc1OC
z-score [1, 3]: 0.036 (inactive)
z-score [1, 4]: -0.053
z-score [2]: 0.1 (inactive)

COC(=O)c1c(NC(=O)c2ccoc2)c2cc(NC(C)CSC)cnc2n1Cc1ccccc1 (stereo unspecified)
z-score [1, 3]: -1.27 (inactive)
z-score [1, 4]: 0.841
z-score [2]: -1.28 (inactive)

Cn1nc(C(=O)NCc2cccnc2)c2c1CCN(Cc1ccc3c(c1)Cc1ccccc1-3)C2
z-score [1, 3]: -0.134 (inactive)
z-score [1, 4]: -0.0827
z-score [2]: 0.125 (inactive)

CCN1C(=O)N(C)C(=O)C12CCN(Cc1ccc(Oc3ncccn3)cc1)CC2
z-score [1, 3]: 0.0802 (inactive)
z-score [1, 4]: -0.536
z-score [2]: 1.74 (inactive)

O=C(CC1=CCCCC1)N1CCc2c(cc(-c3cccc(F)c3)c(=O)n2CCN2CCCCC2)C1
z-score [1, 3]: -0.288 (inactive)
z-score [1, 4]: -0.152
z-score [2]: 0.55 (inactive)

COc1ccccc1C(=O)N1CCN2C(=O)[C@H](CCCCN)NC(=O)[C@H]2C1
z-score [1, 3]: 0.643 (inactive)
z-score [1, 4]: -0.574
z-score [2]: -0.735 (inactive)

O=C([C@@H]1C[C@H](CN2CCOCC2)CN(Cc2ccc3ccccc3c2)C1)N1CCCC1
z-score [1, 3]: 1.59 (inactive)
z-score [1, 4]: -0.119
z-score [2]: -0.585 (inactive)

CC(C)CN1C[C@@H](CN2CCOCC2)C[C@@H](C(=O)N2CCCC2)C1
z-score [1, 3]: -0.0982 (inactive)
z-score [1, 4]: -0.607
z-score [2]: -0.485 (inactive)

COC(=O)c1c(NC(=O)Cc2ccccc2)c2cc(NCc3nccs3)cnc2n1CC(C)C
z-score [1, 3]: -0.876 (inactive)
z-score [1, 4]: 1.74
z-score [2]: -1.62 (inactive)

O=C(Cn1cnnn1)N1CC(=O)N(C2CCCCC2)CC(OCc2ccccc2)C1 (stereo unspecified)
z-score [1, 3]: -0.326 (inactive)
z-score [1, 4]: 0.527
z-score [2]: 0.21 (inactive)

O=C1N[C@@H](Cc2c[nH]c3ccccc23)C(=O)N2C[C@@H](NCc3ccccc3Cl)C[C@@H]12
z-score [1, 3]: -0.311 (inactive)
z-score [1, 4]: 0.134
z-score [2]: -0.945 (inactive)

CCCCc1ncc(CN2CCc3c(cc(-c4ccncc4)c(=O)n3C/C=C/c3ccccc3)C2)[nH]1
z-score [1, 3]: -0.405 (inactive)
z-score [1, 4]: -0.0119
z-score [2]: -0.41 (inactive)

COC(=O)c1c(NC(=O)CCc2ccccc2)c2cc(NC(C)C(C)(C)O)cnc2n1C (stereo unspecified)
z-score [1, 3]: -1.19 (inactive)
z-score [1, 4]: -0.398
z-score [2]: -0.305 (inactive)

COc1ccc(CN2C(=O)N(C)C3(CCN(Cc4nc(-c5ccccc5)cs4)CC3)C2=O)cc1
z-score [1, 3]: -0.259 (inactive)
z-score [1, 4]: -0.0505
z-score [2]: -0.2 (inactive)

Cc1ccc(C(C)CCN2CCc3c(c(C(=O)N4CCC(O)CC4)nn3CCc3ccccc3)C2)o1 (stereo unspecified)
z-score [1, 3]: -0.676 (inactive)
z-score [1, 4]: -0.539
z-score [2]: 0.6 (inactive)

CCN1C(=O)N(C)C(=O)C12CCN(Cc1cc3oc(C)c(-c4ccccc4)c3cc1OC)CC2
z-score [1, 3]: -0.0202 (inactive)
z-score [1, 4]: -0.474
z-score [2]: 1.74 (inactive)

Cc1ccc(CNC(=O)c2nn(C)c3c2CC(NC2CCN(Cc4ccccc4)CC2)CC3)o1 (stereo unspecified)
z-score [1, 3]: 0.347 (inactive)
z-score [1, 4]: 0.979
z-score [2]: -1.23 (inactive)

CC(C)[C@@H]1NC(=O)[C@@H]2C[C@H](NC(=O)c3cccc(Cl)c3)CN2C1=O
z-score [1, 3]: 9 (active)
z-score [1, 4]: -0.848
z-score [2]: -0.675 (inactive)

CCN1CCCC1CNC(=O)c1nn(CCOC)c2c1CN(Cc1c(C)nc3sccn13)CC2 (stereo unspecified)
z-score [1, 3]: 0.286 (inactive)
z-score [1, 4]: -0.16
z-score [2]: -0.87 (inactive)

COc1ccc(CN2C[C@@H](COc3cccc(C(F)(F)F)c3)C[C@@H](C(=O)NCC(C)C)C2)cc1OC
z-score [1, 3]: -0.34 (inactive)
z-score [1, 4]: 0.0165
z-score [2]: -1.45 (inactive)

CCn1c(C(=O)OC)c(NC(C)=O)c2cc(NCc3ccc(OC)cc3)cnc21
z-score [1, 3]: -0.521 (inactive)
z-score [1, 4]: -0.331
z-score [2]: -0.96 (inactive)

COc1cc(CN2CC(=O)N(CC3CCOCC3)CC(OCc3ccccn3)C2)cc2c1OCO2 (stereo unspecified)
z-score [1, 3]: -0.369
z-score [1, 4]: 4.95
z-score [2]: -1.33 (inactive)

CCOC(=O)c1nn(Cc2ccc(OC)cc2)c2c1CN(C(=O)CSc1ncccn1)CC2
z-score [1, 3]: -0.668 (inactive)
z-score [1, 4]: -0.456
z-score [2]: 0.665 (inactive)

CN(Cc1ccco1)C(=O)c1nn(C)c2c1CC(N1CCOc3ccc(Cl)cc3C1)CC2 (stereo unspecified)
z-score [1, 3]: -0.11 (inactive)
z-score [1, 4]: 0.109
z-score [2]: -0.61 (inactive)

Cc1cc(-c2cc3c(n(Cc4cccnc4)c2=O)CCN(C(=O)C2Cc4ccccc4O2)C3)ccc1F (stereo unspecified)
z-score [1, 3]: -0.406 (inactive)
z-score [1, 4]: 1.95
z-score [2]: -0.785 (inactive)

COC(=O)c1c(NC(=O)C2CCCO2)c2cc(NCc3ccccn3)cnc2n1CCc1ccccc1 (stereo unspecified)
z-score [1, 3]: -0.44 (inactive)
z-score [1, 4]: -0.0393
z-score [2]: -0.87 (inactive)

O=C1[C@@H]2C[C@@H](O)CN2C(=O)[C@H]2CN(Cc3ccc(CN4CCCCC4)s3)CCN12
z-score [1, 3]: -0.179 (inactive)
z-score [1, 4]: -0.745
z-score [2]: 0.32 (inactive)

Cc1nn(C)cc1CNc1cc(C(=O)NCc2cn3ccccc3n2)cc(S(=O)(=O)NC(C)C)c1
z-score [1, 3]: -0.236 (inactive)
z-score [1, 4]: -0.702
z-score [2]: -0.11 (inactive)

CCOC(=O)c1nn(CC)c2c1CN(C(=O)Cn1nc(-c3ccccc3)c3ccccc3c1=O)CC2
z-score [1, 3]: -0.0607 (inactive)
z-score [1, 4]: 0.472
z-score [2]: 0.925 (inactive)

O=C(NCc1ccccn1)c1cc(NCC2CC2)cc(S(=O)(=O)N2CCCC2)c1
z-score [1, 3]: -0.201 (inactive)
z-score [1, 4]: -0.67
z-score [2]: 0.59 (inactive)

COc1ccc(CN2C[C@H](C(=O)Nc3ccc4c(c3)CCC4)C[C@H](C(=O)N3CCCCC3)C2)cc1OC
z-score [1, 3]: 0.5 (inactive)
z-score [1, 4]: 0.0365
z-score [2]: -1.66 (inactive)

COC(=O)c1c(NC(=O)c2ccoc2)c2cc(NC3CCSCC3)cnc2n1CC(C)C
z-score [1, 3]: -0.463 (inactive)
z-score [1, 4]: -0.31
z-score [2]: 0.98 (inactive)

CCOC(=O)c1nn(CCc2ccc(OC)cc2)c2c1CN(Cc1cccn1-c1ccccn1)CC2
z-score [1, 3]: -0.341 (inactive)
z-score [1, 4]: 0.052
z-score [2]: -1.34 (inactive)

C[C@@H](O)[C@@H]1NC(=O)[C@@H]2C[C@H](NCc3cc4ccccc4s3)CN2C1=O
z-score [1, 3]: -0.64 (inactive)
z-score [1, 4]: -0.73
z-score [2]: -0.615 (inactive)

Cc1nc2ccccc2nc1CN1CC(=O)N(C2CCCCC2)CC(OCc2cccnc2)C1 (stereo unspecified)
z-score [1, 3]: -0.279
z-score [1, 4]: 6.23
z-score [2]: -1.6 (inactive)

CN(C)C(=O)c1nn(Cc2ccccc2)c2c1CN(C(=O)C1CC(=O)Nc3ccccc31)CC2 (stereo unspecified)
z-score [1, 3]: -0.404 (inactive)
z-score [1, 4]: -0.253
z-score [2]: 0.725 (inactive)

O=C(C1COc2ccccc2C1)N1CC(=O)N(C2CCCCC2)CC(OCc2ccccn2)C1 (stereo unspecified)
z-score [1, 3]: 0.04 (inactive)
z-score [1, 4]: -1.17
z-score [2]: 2.08 (inactive)

O=C1N[C@@H](COCc2ccccc2)C(=O)N2C[C@@H](NCc3cnn(-c4cccc(F)c4)c3)C[C@@H]12
z-score [1, 3]: 1.94 (inactive)
z-score [1, 4]: -0.436
z-score [2]: -0.845 (inactive)

Cc1ccn2cc(C(=O)N3CCc4c(cc(-c5ccc(OC(F)(F)F)cc5)c(=O)n4C)C3)nc2c1
z-score [1, 3]: -0.191 (inactive)
z-score [1, 4]: -0.543
z-score [2]: 1.4 (inactive)

Cc1csc(-c2cc(C(=O)N3CCC(N(C)C)C3)cc(S(=O)(=O)N3CCOCC3)c2)c1 (stereo unspecified)
z-score [1, 3]: -0.101 (inactive)
z-score [1, 4]: 0.349
z-score [2]: 0.805 (inactive)

COc1cc(CN2CCc3c(cc(-c4cccc(F)c4)c(=O)n3CCn3ccc(C)n3)C2)ccc1O
z-score [1, 3]: 0.37 (inactive)
z-score [1, 4]: 0.944
z-score [2]: -0.15 (inactive)

CCn1nc(C(=O)N2CCCC2)c2c1CCC(N1CCN(c3ccccc3OC)CC1)C2 (stereo unspecified)
z-score [1, 3]: -0.423 (inactive)
z-score [1, 4]: -0.558
z-score [2]: -0.48 (inactive)

Cc1noc(C)c1CC(=O)N1CCc2c(c(C(=O)N3CCOCC3)nn2CCCc2ccccc2)C1
z-score [1, 3]: 0.975 (inactive)
z-score [1, 4]: -0.571
z-score [2]: -0.895 (inactive)

COCCN1C(=O)N(C2Cc3ccccc3C2)C(=O)C12CCN(Cc1cnn(C)c1C)CC2
z-score [1, 3]: -0.225 (inactive)
z-score [1, 4]: -0.00202
z-score [2]: 1.21 (inactive)

C[C@@H](OCc1ccccc1)[C@@H]1NC(=O)[C@H]2CN(C(=O)Oc3ccccc3)CCN2C1=O
z-score [1, 3]: -0.153 (inactive)
z-score [1, 4]: -0.114
z-score [2]: -1.46 (inactive)

CNS(=O)(=O)c1cc(NCc2cnc(C)[nH]2)cc(C(=O)Nc2ccc3c(c2)CCC3)c1
z-score [1, 3]: -0.00503 (inactive)
z-score [1, 4]: -0.751
z-score [2]: 0.02 (inactive)

CC(C)[C@@H]1NC(=O)[C@H]2CN(C(=O)c3ccccc3Cl)CCN2C1=O
z-score [1, 3]: -0.296 (inactive)
z-score [1, 4]: -0.445
z-score [2]: 1.57 (inactive)

Cn1c2c(cc(Cc3ccccc3F)c1=O)CN(C(=O)c1ccc(C#CC(C)(C)O)o1)CC2
z-score [1, 3]: -0.447 (inactive)
z-score [1, 4]: 0.668
z-score [2]: -0.48 (inactive)

Cc1cc(-c2cc3c(n(C)c2=O)CCN(Cc2c(C)nc4sccn24)C3)ccc1F
z-score [1, 3]: -0.189 (inactive)
z-score [1, 4]: 0.11
z-score [2]: 0.27 (inactive)

COc1ccc(C(=O)N2CCN3C(=O)[C@H](COCc4ccccc4)NC(=O)[C@H]3C2)cc1
z-score [1, 3]: 1.06 (inactive)
z-score [1, 4]: -0.655
z-score [2]: -0.43 (inactive)

COc1ccc(CN2CC(OCc3cccnc3)CN(C(=O)C3=NN(C)C(=O)CC3)CC2=O)cc1 (stereo unspecified)
z-score [1, 3]: -0.43 (inactive)
z-score [1, 4]: -0.34
z-score [2]: 1.23 (inactive)

Cc1ccc(-c2cc(C(=O)NCc3c(C)nn(C)c3C)cc(S(=O)(=O)N3CCOCC3)c2)s1
z-score [1, 3]: -0.303 (inactive)
z-score [1, 4]: -0.219
z-score [2]: 0.42 (inactive)

COCc1ccc(C(=O)N2CCc3c(cc(-c4ccncc4)c(=O)n3CCN3CCCCC3)C2)o1
z-score [1, 3]: -0.345 (inactive)
z-score [1, 4]: 0.626
z-score [2]: 0.77 (inactive)
